About 2,600 (16%) of roughly 16,000 compounds were called active. Not shown: some 20% with an inconclusive outcome. A selection follows. Values without a mark were called inactive. Calls come from the whole dose curve; as a rule, active = well fitted curve in the direction sought with a large enough effect; inconclusive = small, poorly fitted or top-dose-only effect, or effect the other way; inactive = no such curve, though single readings can be large or run the other way.
What follows are compounds tested against Cytochrome P450 2D6 (Homo sapiens) (UniProt P10635) (assay: Cytochrome panel assay with activity outcomes). Details: recombinant CYP, pro-luciferin dealkylation, luminescence, p450-cyp2d6; series mostly up to 57.1 µM; activity, negative = inhibition: at the top concentration.
% is set by controls: 0 for no effect and ±100 for the full control effect.

Sequence of Cytochrome P450 2D6 (Homo sapiens) (P10635 whole entry, looked up): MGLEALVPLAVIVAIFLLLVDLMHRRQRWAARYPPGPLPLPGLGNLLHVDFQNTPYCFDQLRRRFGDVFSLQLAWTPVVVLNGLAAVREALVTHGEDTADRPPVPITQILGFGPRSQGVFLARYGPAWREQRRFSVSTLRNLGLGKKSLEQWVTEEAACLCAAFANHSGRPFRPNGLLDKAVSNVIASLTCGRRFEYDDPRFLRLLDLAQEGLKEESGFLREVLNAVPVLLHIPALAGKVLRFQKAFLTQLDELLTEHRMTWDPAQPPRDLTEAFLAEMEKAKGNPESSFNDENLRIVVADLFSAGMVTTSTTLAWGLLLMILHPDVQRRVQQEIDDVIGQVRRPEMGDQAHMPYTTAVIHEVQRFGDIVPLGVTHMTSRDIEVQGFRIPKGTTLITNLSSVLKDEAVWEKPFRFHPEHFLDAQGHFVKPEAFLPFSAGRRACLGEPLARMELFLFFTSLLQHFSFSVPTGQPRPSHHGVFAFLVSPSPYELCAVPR

| Compound | activity, negative = inhibition | AC50 |
| --- | --- | --- |
| CON1C(=O)C(=O)N(OC)C(C)(C)C1C (stereo not given) | 3.21% | – |
| Cc1cc(N2C(=O)C(O)=C(C(=O)c3ccco3)C2c2ccc(O)cc2)no1 (stereo not given) | -0.185% | – |
| O=C(CSc1nc2ccccc2o1)Nc1nc2ccccc2s1 | -22.6% | – |
| O=C(O)C[C@H](NC(=O)CP(=O)(O)O)C(=O)O.[NH-][C@@H]1CCCC[C@@H]1[NH-].[Pt] | 7.2% [at 11.4 µM] | – |
| O=C(O)CCC(=O)N1CCOc2ccc(Cl)cc21 | 7.6% | – |
| CO[C@H]1C=CO[C@]2(C)Oc3c(C)c(O)c4c(O)c(c5c(c4c3C2=O)NC2(CCN(CC(C)C)CC2)N=5)=NC(=O)C(C)=CC=C[C@@H](C)[C@@H](O)[C@@H](C)[C@@H](O)[C@@H](C)[C@@H](OC(C)=O)[C@@H]1C | -2.37% [at 25.6 µM] | – |
| CCN(CC)S(=O)(=O)c1ccc(C(=O)Nc2ncn(Cc3ccccc3)n2)cc1 | -4.78% | – |
| CC(=O)OC[C@H]1O[C@@H](ON=C(C)C)[C@H](OC(C)=O)[C@@H](OC(C)=O)[C@H]1OC(C)=O | – | 3.16 µM (active) |
| Cn1cccc1C(=O)N1CCC2(CC1)CN(c1ccncc1)C2 | -7.3% | – |
| C=CCNC(=O)c1csc(-c2ccccc2)n1 | 17.1% | – |
| Cc1ccc2c(c1)[C@@H]1CN(C)CC[C@@H]1N2S(=O)(=O)c1ccc(F)cc1 | – | 14.1 µM (active) |
| Cc1ccc(NC(=O)CN2CCC(NC(=O)Cc3ccccc3)CC2)cc1C | -27.2% | – |
| CC(C)c1ccc(O)c(NC(=O)c2ncn[nH]2)c1 | 2.24% | – |
| COc1cccc(-c2nnc3sc(-c4ccc(C)cc4)nn23)c1 | -3.08% | – |
| COC(=O)[C@@]1(Cc2ccc(F)cc2)[C@@H]2C(=CC(=O)[C@H]2CC(=O)C(=O)N2CCCC2)CN1C(=O)c1ccccc1 | -13.8% | – |
| CC(=O)NCCNc1ncnc2ccc(-c3ccccc3C)cc12 | – | 20 µM (active) |
| O=C(N/N=C/c1c(Nc2cccc(C(F)(F)F)c2)nc2ccccn2c1=O)c1ccccc1 | -3.29% | – |
| O=C(Nc1ccc(S(=O)(=O)N2CCOCC2)cc1)c1ccc(CN2CCc3ccccc3C2)cc1 | – | 0.178 µM (active) |
| Cc1cc(C(=O)OCC(=O)NCCC(C)C)c2ccccc2n1 | -7.33% | – |
| COc1ccc(OC)c(NC(=O)CC(Cc2ccccc2OC)C(=O)O)c1 (stereo not given) | 25% | – |
| C[C@@H]1CCCN(CP(=O)(c2ccccc2)c2ccccc2)C1 | 6.3% [at 11.4 µM] | – |
| O=C(O)Cn1c(-c2ccccc2)nc2ccccc21 | -25.1% | – |
| Cc1ccc2c(c1)C1(SCCS1)C(=O)N2 | -11.7% | – |
| CN1CCc2c(c3c(n2C)CCN(C)[C@H]3c2ccccc2F)[C@@H]1c1ccccc1F | 5.51% | – |
| Cc1ccc(C(=O)N(CN2CCCC2=O)c2ccccc2)cc1C | -0.523% | – |
| CCOC(=O)Cn1nnc2c(sc3nc4c(c(-c5ccc(Cl)cc5)c32)CCC4)c1=O | -12.5% | – |
| N=C(N)SCc1cccc(-c2nc3ccccc3c(=O)o2)c1 | 6.52% [at 11.4 µM] | – |

| Compound | activity, negative = inhibition | AC50 |
| --- | --- | --- |
| Cc1nc2cnc(N(C)C)nc2n(Cc2ccc(F)cc2)c1=O | -8.58% | – |
| N#Cc1cccc(-c2nccc(NCc3cccnc3)n2)c1 | -0.221% | – |
| Cc1cccc(N/C(N)=N/c2nc(C)cc(C)n2)c1 | – | 2.82 µM (active) |
| COCCNc1ncnc2ccc(-c3cccc(NS(C)(=O)=O)c3)cc12 | -1.19% | – |
| O=C(O)CCCCCNC(=O)c1ccccc1Br | 15.5% | – |
| O=C(O)CCCc1ccc2ccccc2c1 | 0.631% [at 11.4 µM] | – |
| CC(=O)OC[C@@H]1O[C@@H](O/N=C2/C[C@@H](O)[C@@H](O)[C@@H]3[C@@H]4C(=O)N(Cc5ccccc5)C(=O)[C@H]4CC[C@@H]23)[C@H](OC(C)=O)[C@H](OC(C)=O)[C@@H]1OC(C)=O | – | 3.98 µM (active) |
| Cc1ccc(Nc2c([N+](=O)[O-])ccc3c2=NC2(CCCCC2)N=3)cc1 | – | 25.1 µM (active) |
| COc1cc2cc3c(N)c(C(=O)Nc4sc(C)c(C)c4C#N)sc3nc2cc1OC | -0.0904% | – |
| CN(C(=O)COc1cccc(Br)c1)C1CCS(=O)(=O)C1 (stereo not given) | 1.67% | – |
| COc1ccc2oc(-c3ccc(C)c(NC(=O)CSc4ccc(Cl)cc4)c3)nc2c1 | – | 2.51 µM (active) |
| CC1=NN(c2ccc(C)cc2C)C(=O)C1C(c1ccccc1)C1C(=O)N(c2ccc(C)cc2C)N=C1C (stereo not given) | -4.48% | – |
| COc1ccccc1-c1nc(NC2CC2)c2ccccc2n1 | – | 20 µM (active) |
| O=S(=O)(NCc1cc(-c2ccc(Cl)cc2)no1)c1ccc(Cl)cc1 | – | 0.631 µM (active) |
| CS[C@]12C(=O)C[C@]3(C)[C@@H](CC[C@@]3(O)C(=O)CO)[C@@H]1CCC1=CC(=O)CC[C@]12C | 0.401% [at 11.4 µM] | – |
| CC(=O)Nc1c(I)c(C(=O)N[C@H]2[C@@H](O)[C@H](O)[C@H](CO)O[C@@H]2O)c(I)c(N(C)C(C)=O)c1I | 6% [at 25.6 µM] | – |
| COCCn1c(=O)c(-c2ccccc2)nc2cnc(Nc3cccc(OC)c3)nc21 | -0.906% | – |
| Cc1cc(C)c2[nH]c(=O)c(CN(Cc3ccco3)C(=O)c3cccs3)cc2c1 | -0.89% | – |
| CN(C)c1ncnc2ccc(-c3ccoc3)cc12 | – | 10 µM (active) |
| Cc1cnc(CNc2ncncc2-c2ccccc2C#N)cn1 | -2.44% | – |
| CCn1c(CCNC(=O)c2ccccc2Cl)n[nH]c1=S | 7.62% | – |
| O=C(c1ccco1)N1CCC2(CCCN(c3ccccc3)C2)CC1 | 8.54% | – |
| CCN1CCN(c2nc(C)c3c(n2)CCCC3=O)CC1 | -16.4% | – |
| O=S(=O)(O)c1cc(N=Nc2cccc3ccccc23)c(O)c2ncccc12 | -9.94% [at 11.4 µM] | – |
| COc1ccc(-n2c(=O)cnc3cnc(Oc4ccccc4)nc32)cc1 | -3.04% | – |
| O=C(c1cc(-c2ccncc2)nc2ccccc12)N1CCN(c2ccc(N3CCOCC3)nn2)CC1 | -13.7% | – |
| CC[C@H]1C2=C3C(CC[C@H]4C(OCc5ccc(F)cc5C(F)(F)F)OC[C@](C)([C@@H]34)N(C(=O)OC(C)(C)C)C2)C2COC(=O)OCC21 (stereo not given in full) | -12.1% | – |

| Compound | activity, negative = inhibition | AC50 |
| --- | --- | --- |
| CCOc1ccc(-n2ccnc2SCC(=O)Nc2nnc(C)s2)cc1 | 0.439% | – |
| O=C(Nc1ccccc1)/C(=C\c1ccc2c(c1)OCO2)NC(=O)c1ccco1 | – | 15.8 µM (active) |
| Cc1ccc(C)c(S(=O)(=O)NC(C)C(=O)Nc2ccc(-c3nc4ccccc4s3)cc2)c1 (stereo not given) | 12.2% | – |
| Cc1cnc2cc(Cl)ccc2c1SCC(=O)O | 8.22% [at 11.4 µM] | – |
| CC1CCCC(C)N1C(=O)c1cc(-c2ccc(Cl)c(Cl)c2)on1 (stereo not given) | -10.3% | – |
| CN=c1nc(-c2ccccc2)n(-c2ccccc2)s1 | – | 31.6 µM (active) |
| CCCCSc1nnc(-c2cc3c(C(F)(F)F)nn(C)c3s2)n1C | -3.58% | – |
| CC(=O)c1cccc(NC(=O)CSCc2ccccc2)c1 | – | 14.1 µM (active) |
| CCOC(=O)c1cnc2ccc(C)cc2c1Sc1ccccc1C(=O)OC | -21.2% | – |
| O=C(Nc1nnc(-c2ccc(Cl)cc2)o1)Nc1ccccc1Cl | 6% | – |
| Cc1ccc(OCCCC(=O)NCc2ccco2)cc1 | 7.23% | – |
| CC1(C)Oc2ccc(C#N)cc2[C@H](N2CCCC2=O)[C@H]1O | 3.54% | – |
| CCSc1nc2nc(C)cc(C)n2n1 | 0.804% | – |
| O=C(c1ccc([N+](=O)[O-])cc1)n1nc(-c2ccccc2)nc1NCc1ccccc1 | 13.4% | – |
| COc1cc(-c2nnc(SCC3(c4ccccc4)OCCO3)o2)cc(OC)c1OC | -8.87% | – |
| c1ccc(NN(Cc2cnccn2)c2ccccc2)cc1 | -16.2% [at 11.4 µM] | – |
| COc1ccc(-n2c(=O)c(-c3cn(C)c4ccccc34)nc3cncnc32)cc1 | -5.82% | – |
| Cc1ccc(NC(=O)C2CCN(S(C)(=O)=O)CC2)cc1 | -4.08% | – |
| O=[n+]1c2c(n([O-])c3cc(F)c(F)cc31)CCCC2 | 3.89% | – |
| c1ccc2c(c1)oc1c(NCCCn3ccnc3)ncnc12 | – | 1.26 µM (active) |
| COc1ccc2[nH]c(=O)c(NC(N)=S)nc2c1 | -33.1% | – |
| COC(=O)c1ccc(NC(=O)c2cc3sccc3n2C)cc1 | -8.69% | – |
| c1ccc(NCCSc2nc3ccccc3s2)cc1 | 1.99% [at 11.4 µM] | – |
| O=C(Cn1cnc2ccccc2c1=O)Nc1nnc(SCc2ccccc2)s1 | -15.3% | – |
| CC(=O)OC[C@@H]1O[C@@H](O/N=C2/C[C@@H](O)[C@@H](O)[C@@H]3[C@@H]4C(=O)N(C(C)(C)C)C(=O)[C@H]4CC[C@@H]23)[C@H](OC(C)=O)[C@H](OC(C)=O)[C@@H]1OC(C)=O | -13.3% [at 11.4 µM] | – |
| CCCOc1ccc(CSC(CC(=O)O)C(=O)O)cc1 (stereo not given) | 7.86% | – |
| c1ccc(Nc2ncnc3ccc(-c4ccc5c(c4)OCO5)cc23)cc1 | – | 0.126 µM (active) |

| Compound | activity, negative = inhibition | AC50 |
| --- | --- | --- |
| COc1ccccc1CNc1cc(-c2cccc(C#N)c2)ncn1 | -3.17% | – |
| Nc1cc2c(nc3c4ccccc4c(N)cc3[n+]2-c2cccc3ccccc23)c2ccccc12 (tested in a mixture with another compound) | – | 1.58 µM (active) |
| O=C(Nc1ccc(Cl)c(C(F)(F)F)c1)C1CCCN(S(=O)(=O)c2cnc[nH]2)C1 (stereo not given) | – | 3.98 µM (active) |
| C/C(CCN1CCc2nc(-c3ccccc3)c(-c3ccccc3)cc2C1)=N\OC[C@@H](C)[C@H](OCc1ccccc1)C(C)C | 13.5% [at 11.4 µM] | – |
| CCOC(=O)/C(C#N)=C\N(C)C | 0.62% | – |
| CC1(C)O[C@@H]2C[C@H]3[C@H]4C[C@H](F)C5=CC(=O)C=C[C@@]5(C)[C@@H]4[C@H](O)C[C@]3(C)[C@]2(C(=O)CO)O1 | -4.12% [at 25.6 µM] | – |
| CCc1sc(-c2c(C#N)c(N)nc3c2CCCCCC3)cc1[N+](=O)[O-] | -11.8% | – |
| O=C(N/N=C/c1ccc(Br)s1)c1ccccc1[N+](=O)[O-] | -16.7% | – |
| Cc1ccc(S(=O)(=O)N[C@H](CN)C(=O)O)cc1 | 3.02% [at 11.4 µM] | – |
| CSc1nc(-c2ccccc2)nn1C(=O)c1ccccc1 | -1.33% | – |
| CCc1cc2c(NCCO)ncnc2s1 | -3.72% | – |
| CCOc1ccc(C(=O)Nc2ccc(Cl)cn2)cc1Cl | – | 7.94 µM (active) |
| C/C(CC(=O)Nc1ccccn1)=N\NC(=O)C(=O)Nc1cccc(Cl)c1C | -0.859% | – |
| CCN(C(=O)c1cnc(N2CCN(c3ncccn3)CC2)c2ccccc12)c1cccc(Cl)c1 | – | 10 µM (active) |
| O=S(=O)(O)C1CCNCC1 | 1.02% | – |
| Cc1ccc(-c2ccc(/C=N/NC(=S)Nc3ccccc3)o2)cc1[N+](=O)[O-] | 5.91% | – |
| CN(C)c1ncc2nc(-c3ccccc3)c(=O)n(C3CC3)c2n1 | -20.7% | – |
| COc1ccc2nc(C)cc(SCC(=O)Nc3c(C)cc(C)cc3C)c2c1 | 4.42% | – |
| Cc1ccc(NC(=O)NCCCc2ccccc2)cc1 | -26.1% | – |
| CCCC(=O)n1nc(-c2cccnc2)nc1N | 10.8% | – |
| CCOc1ccc(N2C(=O)CN=C2Nc2ccccc2Cl)cc1 | -13.5% | – |
| O=C1NCCN1Cc1cccc(Cl)c1 | 2.96% | – |
| CS(=O)(=O)N1CCC2(CC1)CN(c1ncccn1)C2 | 9.25% | – |
| CCN1C(=O)[C@H]2[C@H]3[C@H](O)[C@H](O)C/C(=N/NC(=O)OCc4ccccc4)[C@H]3CC[C@@H]2C1=O | 1.32% [at 11.4 µM] | – |

Source: PubChem BioAssay AID1851 (National Center for Advancing Translational Sciences (NCATS), 2009)
